Results from PubChem BioAssay (Tox21).
“And” between values parts separate entries of the source, which are not always exact repeats. Equal entries are not always repeated. Records with an inconclusive call do not appear. Entries that show only a call come without a potency. A structure can be active in one record and inactive in another. The source made the active and inactive calls. Unless noted, calls follow the shape of the dose curve; as a rule, active = well fitted curve in the direction sought with a large enough effect in the repeat runs; inconclusive = weak or mixed curves; inactive = no such curve, though single readings can be large; an effect the other way counts as inactive or inconclusive.

Experiments:
[1] = qHTS assay for small molecule agonists of the p53 signaling pathway (AID 651631; calls by dose curve; also: nearly all actives have a fitted effect of over 15% in size; also: potency is read from the fitted curve at half-maximal effect)
Summary of the method: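 Agonist mode screen using a stably integrated beta-lactamase gene under p53 response elements in HCT-116 cells. Compound exposure lasts 16 h at 37 °C; fluorescence intensity is measured following 2 h FRET substrate loading.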

[2] = qHTS assay for small molecules that induce genotoxicity in human embryonic kidney cells expressing luciferase-tagged ATAD5 (AID 651632); also: nearly all actives have a fitted effect of over 15% in size; also: potency is read from the fitted curve at half-maximal effect
Summary of the method: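 A rise in luciferase signal from ATAD5-tagged HEK293T cells marks genetic stress. Cells were exposed to compounds for 16 hr at 37C, 5% CO2, then luciferase was quantified after a 30 min room-temperature incubation with Amplite.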

[3] = qHTS assay for small molecule agonists of the p53 signaling pathway - cell viability (AID 651633; calls by dose curve; also: nearly all actives have a fitted effect of over 30% in size; also: potency is read from the fitted curve at half-maximal effect)
Summary of the method: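 p53RE-bla cells, seeded at 4,000 per well and rested 5 h at 37 C/5% CO2, received compounds in DMSO for 16 h at 37 C. CellTiter-Glo was then added, and luminescence was read after 30 min at room temperature to gauge cytotoxicity.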

[4] = qHTS assay for small molecules that induce genotoxicity in human embryonic kidney cells expressing luciferase-tagged ATAD5 - cell viability (AID 651634; calls by dose curve; also: nearly all actives have a fitted effect of over 25% in size; also: potency is read from the fitted curve at half-maximal effect)
Summary of the method: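 Cytotoxicity counter-readout: after 15.5 hr compound treatment at 37C, live-cell protease activity in ATAD5-luciferase HEK293T cells measured by CellTiter-Fluor fluorescence, 30 min development at 37C.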

[5] = qHTS assay for small molecule disruptors of the mitochondrial membrane potential - cell viability (AID 720634; calls by dose curve; also: nearly all actives have a fitted effect of over 20% in size; also: potency is read from the fitted curve at half-maximal effect)
Summary of the method: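 Cytotoxicity was quantified from ATP content by CellTiter-Glo luminescence in the same wells as the MMP dye read-out. HepG2 (2,000 cells/well) were plated overnight and exposed to compounds for 1 hr at 37 C.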

[6] = qHTS assay for small molecule disruptors of the mitochondrial membrane potential (AID 720635); also: potency is read from the fitted curve at half-maximal effect
Summary of the method: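 HepG2 cells (2,000/well) attached overnight at 37C, then took compound for 1 hr at 37C, 5% CO2. Mito-MPS dye was added for 30 min; fluorescence was read at 490/535 nm (monomers) and 540/590 nm (aggregates).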

[7] = qHTS assay to test for compound auto fluorescence at 590 nm (red) in HepG2 cells (AID 720674)
Summary of the method: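 Rose Bengal sodium served as the red fluorophore standard. HepG2 monolayers (overnight attachment, MEM with 10% FBS) were exposed to test compounds for 1 hr at 37 C and read at Ex 540/Em 590 nm.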

[8] = qHTS assay to test for compound auto fluorescence at 535 nm (green) in HepG2 cells (AID 720675)
[9] = qHTS assay to test for compound auto fluorescence at 460 nm (blue) in HEK293 cells (AID 720678)
Summary of the method: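 Cells were seeded and left to adhere for 4-5 hr at 37C. Compounds were then pin-transferred. After an overnight incubation at 37C under 5% CO2, intrinsic fluorescence at 405/460 nm was measured and referenced to triamterene.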

[10] = qHTS assay to test for compound auto fluorescence at 590 nm (red) in HEK293 cells (AID 720679)
Summary of the method: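 Each well held 2,000 HEK293 cells in medium containing 10% dialyzed FBS. Following 4-5 hr attachment at 37C, 23 nL test compound or DMSO was added; plates sat overnight, and red fluorescence (540/590nm) was recorded.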

[11] = qHTS assay to test for compound auto fluorescence at 535 nm (green) in HEK293 cells (AID 720680)
[12] = qHTS assay to test for compound auto fluorescence at 460 nm (blue) in HEK293 cell free culture (AID 720681)
Summary of the method: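 Test compounds were pinned into cell-free culture medium (DMEM with 10% FBS) and fluorescence was read directly at Ex/Em 405/460 nm. Signals were expressed as fluorescence equivalents of triamterene, with DMSO vehicle as control.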

[13] = qHTS assay to test for compound auto fluorescence at 535 nm (green) in HEK293 cell free culture (AID 720682)
Summary of the method: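 No cells present: wells hold DMEM supplemented with 10% FBS, into which compound or vehicle is pinned. Green emission is then recorded (485 nm excitation, 535 nm emission) and scaled to fluorescein.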

[14] = qHTS assay to test for compound auto fluorescence at 590 nm (red) in HEK293 cell free culture (AID 720683)
Summary of the method: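 Tox21 10K library compounds were pinned into cell-free DMEM with 10% FBS and fluorescence was read at excitation 540 nm. Activity is expressed as Rose Bengal sodium equivalency.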

[15] = qHTS assay to test for compound auto fluorescence at 590 nm (red) in HepG2 cell free culture (AID 720684)
Summary of the method: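 Ex 540 / Em 590 nm read of compound in cell-free MEM (10% FBS). Rose Bengal sodium reference.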

[16] = qHTS assay to test for compound auto fluorescence at 460 nm (blue) in HepG2 cell free culture (AID 720685)
Summary of the method: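 Cell-free plates of MEM plus 10% FBS received 23 nL compound or DMSO vehicle; blue-channel (405/460 nm) intensity scored against triamterene as reference fluorophore.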

[17] = qHTS assay to test for compound auto fluorescence at 535 nm (green) in HepG2 cell free culture (AID 720686)
[18] = qHTS assay to test for compound auto fluorescence at 460 nm (blue) in HepG2 cells (AID 720687)
Summary of the method: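 Cells (2,000/well in MEM with 10% FBS) attached overnight at 37 C, then were exposed to compound or DMSO for 1 hr at 37 C, 5% CO2. Fluorescence read at Ex/Em 405/460 nm, expressed as triamterene-equivalent signal.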

[19] = molecular target: Glucocorticoid receptor (Homo sapiens) (UniProt P04150); assay: qHTS assay to identify small molecule agonists of the glucocorticoid receptor (GR) signaling pathway (AID 720691; active = well fitted activation curve with a large enough effect in the signal ratio in the repeat runs, not every such curve was filed as active; the % refers to the signal ratio)
Sequence of Glucocorticoid receptor (Homo sapiens) (P04150 whole entry, looked up): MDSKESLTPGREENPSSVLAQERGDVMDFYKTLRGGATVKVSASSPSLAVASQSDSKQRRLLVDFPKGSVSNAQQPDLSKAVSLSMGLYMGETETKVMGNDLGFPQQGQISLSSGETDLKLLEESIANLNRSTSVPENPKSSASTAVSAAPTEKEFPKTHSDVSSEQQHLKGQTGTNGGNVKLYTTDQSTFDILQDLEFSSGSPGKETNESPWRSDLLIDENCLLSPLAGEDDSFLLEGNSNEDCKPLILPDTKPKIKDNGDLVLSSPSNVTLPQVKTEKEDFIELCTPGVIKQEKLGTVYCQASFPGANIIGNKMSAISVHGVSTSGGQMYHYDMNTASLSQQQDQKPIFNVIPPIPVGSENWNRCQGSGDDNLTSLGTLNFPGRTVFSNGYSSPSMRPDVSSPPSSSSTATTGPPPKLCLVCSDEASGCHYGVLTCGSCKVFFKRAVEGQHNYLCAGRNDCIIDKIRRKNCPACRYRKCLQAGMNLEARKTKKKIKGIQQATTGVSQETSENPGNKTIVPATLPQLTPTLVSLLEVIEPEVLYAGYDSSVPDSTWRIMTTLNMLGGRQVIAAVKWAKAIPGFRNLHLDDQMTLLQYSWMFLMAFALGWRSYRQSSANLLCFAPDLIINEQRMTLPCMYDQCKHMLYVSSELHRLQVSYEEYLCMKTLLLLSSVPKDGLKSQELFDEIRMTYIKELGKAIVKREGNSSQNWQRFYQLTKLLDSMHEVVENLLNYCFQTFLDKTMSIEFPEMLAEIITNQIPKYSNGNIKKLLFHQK
Summary of the method: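 Agonist-mode qHTS in HeLa cells stably expressing a glucocorticoid-response-element beta-lactamase reporter. Fluorescence intensity read with FRET substrate (2 h, room temperature) after 18 h compound treatment at 37 C.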

[20] = molecular target: Glucocorticoid receptor (Homo sapiens) (UniProt P04150); assay: qHTS assay to identify small molecule antagonists of the glucocorticoid receptor (GR) signaling pathway (AID 720692; active = well fitted inhibition curve with a large enough effect in the signal ratio in the repeat runs, not every such curve was filed as active; the % refers to the signal ratio; also: potency is read from the fitted curve at half-maximal effect)
Summary of the method: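 Inhibition of dexamethasone-driven (5 nM final) beta-lactamase expression was measured in GRE-reporter HeLa cells over 18 h at 37C. Fluorescence was read after 2 h with the B/G FRET substrate at room temperature.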

SMILES	Potency [1]	Potency [2]	Potency [3]	Potency [4]	Potency [5]	Potency [6]	outcome [7]	outcome [8]	Potency [9]	outcome [10]	outcome [11]	Potency [12]	outcome [13]	outcome [14]	outcome [15]	Potency [16]	outcome [17]	Potency [18]	outcome [19]	Potency [20]
CCCCOCC1CO1 (stereo not given)	inactive	inactive	inactive	inactive	inactive	inactive	inactive	inactive	inactive	inactive	inactive	inactive	inactive	inactive	inactive	inactive	inactive	inactive	inactive	
O=C1CCCO1	inactive	inactive	inactive	inactive	inactive	inactive	inactive	inactive	inactive	inactive	inactive	inactive	inactive	inactive	inactive	inactive	inactive	inactive		inactive
ClC(Cl)(Cl)c1ccccc1	inactive	inactive	inactive	inactive	inactive	inactive	inactive	inactive	inactive	inactive	inactive	inactive	inactive	inactive	inactive	inactive	inactive	inactive	inactive	
C[C@]12CCC(=O)C=C1CC[C@@H]1[C@@H]2CC[C@@]2(C)[C@H]1CC[C@]2(C)O	21.7 µM (active)	inactive	inactive and 54.5 µM (active)	inactive	inactive	inactive	inactive		inactive	inactive	inactive	inactive	inactive	inactive	inactive	inactive	inactive	inactive		
O=NN1CCOCC1	inactive	inactive	inactive	inactive	inactive	inactive	inactive	inactive	inactive	inactive	inactive	inactive	inactive	inactive	inactive	inactive	inactive	inactive		
CC[n+]1c(-c2ccccc2)c2cc(N)ccc2c2ccc(N)cc21	3.35 µM (active) and 10.6 µM (active) and 2.16 µM (active)	inactive	9.44 µM (active) and inactive	23.7 µM (active) and 54.2 µM (active)	inactive	2.21 µM (active)	inactive	inactive	inactive	inactive	inactive	inactive	inactive	inactive	inactive	inactive	inactive	inactive		
ClCC(Cl)CCl	inactive	inactive	inactive	inactive	inactive	inactive	inactive	inactive	inactive	inactive	inactive	inactive	inactive	inactive	inactive	inactive	inactive	inactive		
Nc1ccc2ccccc2c1	inactive	inactive	inactive	inactive	inactive	inactive	inactive	inactive	inactive	inactive	inactive	inactive	inactive	inactive	inactive	inactive	inactive	inactive		
COC(=O)Nc1nc2ccccc2[nH]1	7.7 µM (active) and 13.7 µM (active)	inactive	inactive	inactive	inactive		inactive	inactive	inactive	inactive	inactive	inactive	inactive	inactive	inactive	inactive	inactive	inactive		inactive
CC(C)Nc1ccc(Nc2ccccc2)cc1	26.6 µM (active) and 68.3 µM (active) and 30.6 µM (active)	inactive	23.7 µM (active) and inactive	inactive		21.1 µM (active) and 60.9 µM (active) and 61.1 µM (active)	inactive	inactive	inactive	inactive	inactive	inactive	inactive	inactive	inactive	inactive	inactive	inactive	inactive	
Cc1cccc(N=Nc2ccc(N(C)C)cc2)c1		986 nM (active) and 1.93 µM (active)	inactive	35 µM (active) and 27.3 µM (active)	19.7 µM (active) and 21.7 µM (active)	24.8 µM (active) and 27.3 µM (active)	inactive	inactive	inactive	inactive	inactive	inactive	inactive	inactive	inactive	inactive	inactive	inactive		
Clc1cccc(C(Cl)(Cl)Cl)n1	inactive	inactive	inactive	inactive	inactive		inactive	inactive	inactive	inactive	inactive	inactive	inactive	inactive	inactive	inactive	inactive	inactive		
CCOC(=O)c1ccccc1N		inactive	inactive	inactive	inactive	inactive	inactive	inactive	inactive	inactive	inactive	inactive	inactive	inactive	inactive	inactive	inactive	inactive		
CC1=C(C(=O)Nc2ccccc2)SCCO1	inactive		inactive	inactive	inactive		inactive		inactive	inactive	inactive	inactive	inactive	inactive	inactive	inactive	inactive	inactive		inactive
CC1(C)Cc2cccc(O)c2O1		inactive	inactive	inactive	inactive	inactive	inactive	inactive	inactive	inactive	inactive	inactive	inactive	inactive	inactive	inactive	inactive	inactive		
S=c1[nH]c2ccccc2[nH]1	inactive		inactive	inactive	inactive	inactive	inactive	inactive	inactive	inactive	inactive	inactive	inactive	inactive	inactive	inactive	inactive	inactive		

SMILES	Potency [1]	Potency [2]	Potency [3]	Potency [4]	Potency [5]	Potency [6]	outcome [7]	outcome [8]	Potency [9]	outcome [10]	outcome [11]	Potency [12]	outcome [13]	outcome [14]	outcome [15]	Potency [16]	outcome [17]	Potency [18]	outcome [19]	Potency [20]
CCCCSP(=O)(SCCCC)SCCCC	inactive	inactive	inactive	inactive			inactive	inactive	inactive	inactive	inactive	inactive	inactive	inactive	inactive	inactive	inactive	inactive		inactive
CS(=O)(=O)NC(=O)c1cc(Oc2ccc(C(F)(F)F)cc2Cl)ccc1[N+](=O)[O-]	inactive	inactive	inactive	inactive			inactive		inactive	inactive	inactive	inactive	inactive	inactive	inactive	inactive	inactive	inactive		
CNC(=S)S	inactive	inactive	inactive	inactive	inactive	inactive	inactive		inactive	inactive	inactive	inactive	inactive	inactive	inactive	inactive	inactive	inactive	inactive	inactive
[CH3][Sn]([Cl])([Cl])[Cl]	inactive	inactive	inactive	inactive	inactive	inactive	inactive		inactive	inactive	inactive	inactive	inactive	inactive	inactive	inactive	inactive	inactive	inactive	inactive
CN(C)c1nc(=O)n(C2CCCCC2)c(=O)n1C		inactive	inactive	inactive	inactive	inactive	inactive	inactive	inactive	inactive	inactive	inactive	inactive	inactive	inactive	inactive	inactive	inactive		
C=C(C)C#N	inactive	inactive	inactive	inactive			inactive	inactive	inactive	inactive	inactive	inactive	inactive	inactive	inactive	inactive	inactive	inactive		
CC(O)CN(CC(C)O)CC(C)O (stereo not given)	inactive		inactive	inactive	inactive	inactive	inactive		inactive	inactive	inactive	inactive	inactive	inactive	inactive	inactive	inactive	inactive	inactive	
CNC(=O)CSP(=S)(OC)OC		inactive	inactive	inactive	inactive	inactive	inactive	inactive	inactive	inactive	inactive	inactive	inactive	inactive	inactive	inactive	inactive	inactive		
CCCCCCCC[N+](C)(CCCCCCCC)CCCCCCCC		inactive	10.8 µM (active) and 24.4 µM (active) and 24.3 µM (active)	21.6 µM (active) and 19.3 µM (active)	27.3 µM (active) and 54.5 µM (active)	1.72 µM (active) and 770 nM (active) and 2.43 µM (active)	inactive	inactive	inactive	inactive	inactive	inactive	inactive	inactive	inactive	inactive	inactive	inactive		
CCCCC(C#N)(Cn1cncn1)c1ccc(Cl)cc1 (stereo not given)	inactive	inactive	inactive	inactive	inactive		inactive	inactive	inactive	inactive	inactive	inactive	inactive	inactive	inactive	inactive	inactive	inactive		
COP(=S)(OC)Oc1ccc(S(=O)(=O)N(C)C)cc1	inactive	inactive	inactive	inactive	inactive		inactive	inactive	inactive	inactive	inactive	inactive	inactive	inactive	inactive	inactive	inactive	inactive		inactive
OC(c1ccc(Cl)cc1)(c1cncnc1)c1ccccc1Cl (stereo not given)	inactive	inactive	inactive	inactive		49.4 µM (active) and 30.6 µM (active)	inactive	inactive	inactive	inactive	inactive	inactive	inactive	inactive	inactive	inactive	inactive	inactive	inactive	49 µM (active)
COP(=O)(NC(C)=O)SC (stereo not given)	inactive	inactive	inactive	inactive	inactive		inactive		inactive	inactive	inactive	inactive	inactive	inactive	inactive	inactive	inactive	inactive		
CCC1(c2ccc(N)cc2)CCC(=O)NC1=O (stereo not given)		inactive	inactive	inactive	inactive	inactive	inactive	inactive	inactive	inactive	inactive	inactive	inactive	inactive	inactive	inactive	inactive	inactive		
C[N+](C)(C)C	inactive	inactive	inactive	inactive			inactive	inactive	inactive	inactive	inactive	inactive	inactive	inactive	inactive	inactive	inactive	inactive		
